CYP2C9 act = CYP2C9 (human) activation; recombinant CYP2C9, luciferin-H conversion, luminescence; stronger effect = higher value; factor 1 = untreated enzyme, 0 = blocked; activation factor at 5 µM; hit rate 1.4% among 96,000; AID 1024;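 active means activation factor of 2 or more for CYP2C9 at a 5 µM dose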
CYP2C19 activ = increases human CYP2C19 enzyme activity | P33261 | recombinant CYP2C19, luciferin-H EGE luminescence; stronger effect = higher value; 0 = fully inhibited enzyme, 1 = untreated enzyme | activation factor at 5 µM | 96,000 tested, under 10 active | AID 1025;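 active means activation factor of at least 2 at 5 µM in the primary screen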
CYP2C9 inh = blocks human cytochrome P450 2C9; CYP2C9 Supersomes, luciferin-H conversion, luminescence; inhibition, % at 5 µM; hit rate 20% among 96,000; AID 777;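 active means blocking of liver enzyme CYP2C9 beyond about 50% at 5 µM, limit read from the data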
CYP2C19 inh = blocks human cytochrome P450 2C19 | CYP2C19 Supersomes, luciferin-H EGE luminescence, 30 min | AID 778 | P33261 | inhibition, % at 5 µM | hit rate 21% among 96,000;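 active means CYP2C19 inhibition above a set limit at 5 µM in the primary screen, cut at about 50% in these data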
PLK1 kinase inh = inhibitors of human PLK1 kinase. P53350. recombinant PLK1 kinase, TR-FRET peptide phosphorylation. inhibition, % at 10 µM. hit rate 0.53% among 97,000;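 active means inhibition of 50% or more in the single-concentration screen; inactive means inhibition below 50%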
Target sequence (P53350 whole entry, looked up): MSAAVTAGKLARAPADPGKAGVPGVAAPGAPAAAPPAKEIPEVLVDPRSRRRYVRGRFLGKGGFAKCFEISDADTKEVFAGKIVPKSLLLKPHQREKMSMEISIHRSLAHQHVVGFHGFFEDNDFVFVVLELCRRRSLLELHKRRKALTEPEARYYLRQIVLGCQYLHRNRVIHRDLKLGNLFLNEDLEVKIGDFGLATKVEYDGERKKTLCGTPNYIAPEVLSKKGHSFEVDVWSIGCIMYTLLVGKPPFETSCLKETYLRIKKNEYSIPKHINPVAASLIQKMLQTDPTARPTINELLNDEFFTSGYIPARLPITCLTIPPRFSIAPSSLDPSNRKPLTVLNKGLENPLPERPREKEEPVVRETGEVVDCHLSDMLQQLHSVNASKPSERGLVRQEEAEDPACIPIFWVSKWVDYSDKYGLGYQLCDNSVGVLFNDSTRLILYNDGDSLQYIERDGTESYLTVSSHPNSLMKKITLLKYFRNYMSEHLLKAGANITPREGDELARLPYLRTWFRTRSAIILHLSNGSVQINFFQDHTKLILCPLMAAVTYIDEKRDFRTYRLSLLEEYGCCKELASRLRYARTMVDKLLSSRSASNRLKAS
PLK1 PBD inh = inhibitors of human Plk1 polo box domain binding | P53350 | Plk1 PBD phosphopeptide binding, fluorescence polarization | inhibition, %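 (tested at about 20 µM)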 | hit rate 0.13% among 97,000; in the data active means inhibition above about 34%, passing the limit was not always enough
A number is an active result; – = inactive; · = no result given. An excerpt weighted towards active compounds, which were near 28% of everything screened.

SMILES	CYP2C9 act	CYP2C19 activ	CYP2C9 inh	CYP2C19 inh	PLK1 kinase inh	PLK1 PBD inh
Clc1ccccc1N1CCN(c2ncnc3nc[nH]c23)CC1	–	–	–	–	·	·
COC(C(=O)Nc1cccc(F)c1)c1ccccc1 (stereo not given)	–	–	–	50	·	·
CCOc1ccc(OCC)c(S(=O)(=O)N2CCCCC2C)c1 (stereo not given)	–	–	53	89	–	–
O=C(/C=C\Nc1cccc(F)c1)c1cccs1	–	–	–	55	–	–
CCOC(=O)c1c(C)nc2sc3c(=O)n(-c4ccc(C(C)=O)cc4)nnc3c2c1-c1ccc(Cl)cc1	–	–	–	–	–	–
O=c1c2cc(N3CCOCC3)ccc2[nH]c(=S)n1CCCN1CCCCCC1	–	–	–	–	·	·
N/C(=N\OC(=O)c1ccc(Cl)c(Cl)c1)c1ccccn1	–	–	–	–	–	–
COc1ccc(C(CNC(=O)c2cc(C)oc2C)N2CCOCC2)cc1 (stereo not given)	–	–	–	60	–	–
COc1ccc(OCC(=O)NCc2cccnc2)cc1	–	–	–	58	–	–
Cn1nc(C(=O)NCCN2CCOCC2)c2ccccc2c1=O	–	–	–	–	–	–
Cn1c(=O)oc2cc(S(=O)(=O)Nc3ccc4c(c3)OCCO4)ccc21	–	–	–	–	–	–
CCNC(=S)NNC(=O)c1cc(C)on1	–	–	–	–	–	–
Cc1ccc(C(=O)Nc2nc3ccccc3c(=O)s2)cc1	–	–	–	–	–	–
CN(CC(=O)N1CCCC1)S(=O)(=O)c1cc(Cl)ccc1Cl	2.4	–	–	–	–	–
COc1ccccc1Nc1nc(-c2cccs2)cs1	–	–	72	83	–	–
Cc1ccc2cc(CN(Cc3ccco3)C(=O)NCc3ccccc3)c(=O)[nH]c2c1C	–	–	–	–	–	–
O=C(Nn1cnnc1)c1cc2cc(Br)ccc2oc1=O	–	–	–	54	–	–
COC(=O)N1CC(=O)N(OC)C1c1ccc(Cl)cc1Cl (stereo not given)	–	–	–	86.9	–	–
O=C(/C=C/c1cccc([N+](=O)[O-])c1)NCc1cccnc1	–	–	–	–	–	–
O=C1C2CC=C(Cl)CC2C(=O)N1CC1OCCc2ccccc21 (stereo not given)	–	–	55	74	–	–
N#CC1=C(SCC(=O)c2ccccc2)NC2=C(C(=O)CCC2)C1c1ccco1 (stereo not given)	–	–	92	94	·	·
Cc1ccc(C)c(N2CCN(C(=O)Cn3c(=O)[nH]c4ccsc4c3=O)CC2)c1	–	–	53	–	–	–
COc1ccc(OC)c(C(c2nnnn2CCc2ccccc2)N2CCN(c3ccccc3)CC2)c1 (stereo not given)	–	–	–	–	–	–
c1ccc(N2CCN(c3ccccc3)C2c2ccncc2)cc1	–	–	90	87	–	–
CCN(CC)c1ncc(C)c(=O)[nH]1	–	–	–	–	·	·
SMILES	CYP2C9 act	CYP2C19 activ	CYP2C9 inh	CYP2C19 inh	PLK1 kinase inh	PLK1 PBD inh
COc1ccc2c(c1)nc(SCC(=O)c1cccs1)n2C	–	–	–	51	–	–
O=c1nc2n(c3cc(Cl)c(S(=O)(=O)N4CCOCC4)cc13)CCCCC2	–	–	–	–	–	–
CCC(C)C(=O)Nc1cc(C(=O)OC)cc(C(=O)OC)c1 (stereo not given)	–	–	61	–	–	–
CCOC(=O)c1nn(-c2ccc(C)c(C)c2)cc1O	–	–	–	–	–	–
Clc1ccc(Cc2nc(-c3cccnc3)no2)cc1	–	–	–	54.2	–	–
O=C(N=c1nc2ccccn2s1)c1ccccc1	–	–	–	76	·	·
Cc1ccc2c(CC(=O)N3CCc4ccccc43)coc2c1	–	–	–	78.8	–	–
CCCC(=O)N(CCN(C(=O)CCC)c1ccccc1)c1ccccc1	·	·	·	·	–	–
Cn1c2ccccc2c2c(C(=O)NCc3ccco3)cn(C3CCCCC3)c(=O)c21	–	–	–	–	–	–
O=C(CN1CCN(C(=O)c2c(F)cccc2F)CC1)Nc1ccccc1F	–	–	–	–	·	·
COC(=O)c1c(C)oc2ccc(NS(=O)(=O)c3cccs3)cc12	–	–	92.3	97.4	–	–
CCc1ccccc1NC(=O)c1cc2sccc2n1C	–	–	–	–	–	–
Cc1c(N=Cc2ccccn2)c(=O)n(-c2ccccc2)n1C	–	–	–	–	–	–
CCN(CC)CCNc1nc2c(c(=O)n(C)c(=O)n2C)n1C/C=C(/C)Cl	–	–	–	–	–	–
CCCCn1c(CNC(=O)Cc2ccccc2)nc2ccccc21	–	–	–	–	–	–
CC1(C(=O)O)CCC(C(=O)N2CCOCC2)C1(C)C (stereo not given)	–	–	–	–	–	–
O=c1nc(N2CCOCC2)ccn1-c1nc(-c2ccccc2)oc1-c1ccccc1	–	–	55	–	–	–
O=c1c2ccccc2oc2ncccc12	–	–	–	–	–	–
CC(C(=O)N1CCN(c2ccc(Cl)cc2)CC1)c1ncc(C(F)(F)F)cc1Cl (stereo not given)	–	–	–	52.2	–	–
COc1ccccc1NC(=S)NNC(=O)c1nn(C)cc1Cl	–	–	–	57	–	–
CCOC(=O)Cn1c(C)c(Br)c(=O)c2cccc(C)c21	–	–	–	–	–	–
CCOC(=O)C(Cc1ccc(NC(=O)/C(=C/c2ccccc2)NC(=O)c2ccccc2)cc1)N1C(=O)c2ccccc2C1=O (stereo not given)	–	–	91	52	–	–
Cc1ccc2nc(SCC(=O)N3c4ccccc4CC3C)c(C)cc2c1 (stereo not given)	–	–	67.3	–	–	–
CCOC(=O)c1ccc(NS(=O)(=O)c2ccc(SC)cc2)cc1	–	–	–	–	–	–
CC1CC(C)CN(CC(=O)N2CCCc3c2c(=O)oc2ccc(OCc4ccccc4)cc32)C1 (stereo not given)	–	–	85	75	–	–
